In PubChem BioAssay AID588456 (National Center for Advancing Translational Sciences (NCATS), 2011):
Out of some 390,000 compounds screened, about 55 (0.01%) were called active. The call rests on the fitted dose curve; in most records, active means well fitted inhibition curve with a large enough effect; inconclusive means small, poorly fitted or top-dose-only effect; inactive means no such curve, though single readings can be large or run the other way. Only a sample is shown.

biological target: Thioredoxin reductase 1, cytoplasmic (Rattus norvegicus) (UniProt O89049); assay: qHTS Assay for Substrates of Mammalian Selenoprotein Thioredoxin Reductase 1 (TrxR1): qHTS; conditions: purified TrxR1 substrate turnover, NADPH consumption readout; series mostly up to 114 µM; activity change, negative = substrate turnover: at the top concentration; further: nearly all actives have a fitted effect of over 50% in size
Excerpt: The selenoprotein thioredoxin reductase (TrxR; EC 1.8.1.9) is a FAD containing homodimeric pyridine nucleotide-disulfide oxidoreductase with many cellular roles. Together with NADPH and its prime substrate thioredoxin (Trx), the enzyme forms the core of the Trx system. The mammalian Trx system exerts a wide spectrum of functions including redox regulation, antioxidant defense, regulation of transcription factors as well as support of cell growth and replication. Many of these functions involve the reduction of Trx, which may subsequently reduce a number of different substrates including ribonucleotide reductase, peroxiredoxins or NFkB. Mammalian TrxR itself also has a broad substrate specificity, reducing both protein and non-protein substrates, including low molecular weight compounds such as dehydroascorbate, lipoic acid, ubiquinone, and juglone. In addition, several drugs in clinical use for anticancer treatment are indeed known to target TrxR1.
This BioAssay is a validation of an NADPH fluorescence-based, dual-purpose qHTS rTrxR1 assay designed to find potential inhibitors and substrates of rTrxR1. For this particular BioAssay, actives are potential substrate. See related BioAssay for inhibition data deposition.
NIH Molecular Libraries Probe Production Network [MLPCN]
NIH Chemical Genomics Center [NCGC]
Assay Provider: Elias Arner, Karolinska Institute
Assay protocol: 2 uL of reagents (buffer in column 4 as negative control and 90 nM rTrxR1 in columns 1-3 and 5-48) were dispensed into Greiner black solid-bottom 1,536-well assay plates, followed by 1 uL of NADPH (400 uM final concentration) to each well. The plates were centrifuged at 1000 rpm for 15 seconds and subsequently incubated for 5 min at room temperature (~22 deg C) to allow for rTrxR1 reduction. Compounds (23 nL) were then transferred via Kalypsys pin tool equipped with 1536-pin array (10 nL slotted pins, V&P Scientific, San Diego, CA). In addition, a duplicate 2-fold serial dilution of the control compounds auranofin, a known gold-based TrxR1 inhibitor, and juglone (5-hydroxy-1,4-naphthoquinone), a natural TrxR1 substrate, were pin-transferred to columns 2 and 3, respectively. After incubation for 15 min at room temperature (~22 deg C), 1 uL of selenite (400 uM final concentration) were dispensed to each well. The plate was immediately transferred to a ViewLux high-throughput CCD imager (PerkinElmer), wherein kinetic measurements of NADPH fluorescence (Ex 340 nm, Em 450 nm) were acquired (8 minute kinetic read, see Table 1). Read 1 was utilized to assess the capacity of a compound to serve as an rTrxR1 substrate, i.e. a decrease in NADPH fluorescence compared to the no-compound background is an indication of a substrate behavior for that particular compound. For inhibitory activity of a compound, delta values, computed as the difference in fluorescence intensity between the first and last reads of an 8-minute time kinetic window, were used. All reagents were diluted in an assay buffer consisting of 50 mM Tris-HCl, pH 7.5, 2 mM EDTA, and 0.01% Tween-20.
Throughout the screen, reagent bottle and all liquid lines were made light-tight to minimize reagent degradation. All screening operations were performed on a fully integrated robotic system (Kalypsys, San Diego, CA) containing one RX-130 and two RX-90 anthropomorphic robotic arms (Staubli, Duncan, SC). Library plates were screened starting from the lowest and proceeding to the highest concentration, and a 'double-pinning' step of the highest concentration was required to access higher concentrations of compounds. Vehicle-only plates, with DMSO being pin-transferred to the columns 5-48, were inserted uniformly at the beginning and the end of each library in order to monitor and record any shifts in the background, which can be affected by reagent dispensers or loss in enzyme activity over time. […]
On the % scale 0 is the no-effect control and ±100 the full control effect.

Chain of Thioredoxin reductase 1, cytoplasmic (Rattus norvegicus) (O89049 whole entry, looked up): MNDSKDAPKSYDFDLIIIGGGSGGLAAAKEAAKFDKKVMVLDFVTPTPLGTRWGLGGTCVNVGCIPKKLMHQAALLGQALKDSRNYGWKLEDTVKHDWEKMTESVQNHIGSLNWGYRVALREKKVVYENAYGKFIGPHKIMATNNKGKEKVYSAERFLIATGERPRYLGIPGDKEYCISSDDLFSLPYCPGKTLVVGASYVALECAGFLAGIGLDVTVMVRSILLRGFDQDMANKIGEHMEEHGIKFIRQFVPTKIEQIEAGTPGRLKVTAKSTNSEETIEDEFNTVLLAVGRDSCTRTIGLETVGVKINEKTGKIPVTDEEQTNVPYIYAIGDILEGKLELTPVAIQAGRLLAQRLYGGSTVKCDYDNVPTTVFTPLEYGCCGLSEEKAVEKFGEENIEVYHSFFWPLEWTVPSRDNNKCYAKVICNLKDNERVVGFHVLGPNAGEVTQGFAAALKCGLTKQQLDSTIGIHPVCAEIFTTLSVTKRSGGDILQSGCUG

Activity change, negative = substrate turnover, inactive:
O=C(O)c1c(Br)c(Br)c(Br)c(Br)c1C1c2ccc(O)cc2Oc2cc(O)ccc21 -0.493%, O=C(NCCCO)C(=O)Nc1c2c(nn1-c1ccc(F)cc1)CSC2 -2.34% [at 57.1 µM], C(=Nc1ccc(/C=C/c2ccnc3ccccc23)cc1)c1cc2c3c(c1)CCCN3CCC2 -2.53%, Cc1ccc2nc3c(cc(C(=O)NC4CCCCC4)c(=N)n3C(C)C)c(=O)n2c1 203%, Cc1ccc(CN(C(=O)COc2ccc(Cl)cc2C)C2CCS(=O)(=O)C2)o1 (stereo not given) -0.557%, CCOc1n[nH]c(-c2ccccc2)n1 -11%, COc1ccc(CCNC(=O)CCCCn2c(=O)c3ccccc3n(Cc3ccccc3C)c2=O)cc1OC -7.44%, CS(=O)c1ccc(/C=C2\C=Cc3ccccc32)cc1 (stereo not given) 1.35% [at 0.0914 µM], COc1ccccc1NC(=O)C1=C(C)Nc2ncnn2C1c1sccc1C (stereo not given) 3.43% [at 57.1 µM], Cc1ccc(C2C=C(c3ccc(Cl)cc3)Nc3nc(NC(=O)CCC(=O)O)nn32)cc1 (stereo not given) 19% [at 57.1 µM], C/C=C/NNC(=O)Cc1ccc(OC)cc1 4.71%, CCOC(=O)c1ccc(NC(=O)CCS(=O)(=O)c2ccc3c(c2)oc(=O)n3C)cc1 2.83%, COCCCNC(=O)c1ccc(NC(=O)c2nsc3ccccc23)cc1 1.31% [at 57.1 µM], CC1(C)C=Cc2c(ccc(C(=O)/C=C/c3ccccc3)c2O)O1 6.76%, CCN(CC)/[N+]([O-])=N/OCOC(=O)Cc1c(C)n(C(=O)c2ccc(Cl)cc2)c2ccc(OC)cc12 12.6% [at 0.457 µM], CC(=O)/C(C)=N/O 3.07% [at 57.1 µM], COc1ccc(CN(Cc2ccccc2)C(=O)c2ccc(O)cc2)cc1COc1ccc(NC(C)=O)cc1 -9.25%, O=C(CSc1nc2c(c(=O)[nH]1)CN(Cc1ccc(F)cc1)CC2)Nc1ccccc1Cl 17.6%, O=C(COc1ccccc1)OCc1cc(=O)n2nc(-c3cccs3)sc2n1 0.495% [at 57.1 µM], Cc1cccc(NC(=O)COC(=O)c2ccccc2OCc2cccc(Br)c2)c1 -1.38%, CN(C)C1=C2C=CC=CC2/C(=C2/C=Cc3ccccc32)C=C1 (stereo not given) -4.06%, CSc1nc(-c2ccccc2Cl)nc2c1Cc1c(CO)cnc(C)c1O2 -7.75%, CN(C)c1ccc(/C=C/c2sc3ccccc3[n+]2C)cc1 -3.98%, Cc1cccc(NC(=O)c2ccc3nc(C(C)C)oc3c2)c1C 4.38% [at 57.1 µM], O=C(Nc1ccccc1C(F)(F)F)c1nc(S(=O)(=O)Cc2ccccc2F)ncc1Cl -1.77%, CN(C)c1ccc(/C=C/C=C/c2ccnc3ccccc23)cc1 -10.2%, CCCCCCC1(C)NC(c2ccc3c(c2)OCO3)=CC(c2ccccc2O)N1 (stereo not given) -0.425%, SCc1nc2ccc(Cl)cc2[nH]1 6.82%, Cc1ccc2nc(COc3cccc(NC(=O)Nc4ccc(C)c(Cl)c4)c3)cc(=O)n2c1 4.87% [at 57.1 µM], O=C1C[C@H]2C=CCc3cccc(c32)CN1Cc1ccccc1 1.88%, O=C1CCC[C@@H]2C[C@@]3(C[C@@H]4CCN1[C@H]24)Nc1ccccc1NC3=NCc1ccccc1 0.601%, CCCCOc1ccc(CN2C(=O)C(=O)c3cc(Br)cc(C)c32)cc1OC -13.6%, CCN(CC)c1ccc(/C=C/c2c(C)cnc3ccc(C)cc23)cc1 0.74%, CCOc1ccc(CCNC(=O)Cn2nc(CC)n3c(cc4sc(CC)cc43)c2=O)cc1OCC 5.63%, CCC(C)N(c1ccc(/C=C/c2ccnc3ccccc23)cc1)C(C)CC (stereo not given) -24.3%, O=C(COc1ccccc1C(=O)Nc1ccccc1)Nc1cccc(F)c1 -2.82%, CCCCOc1ccc(C(=O)NO)cc1 7.06%, Cc1ccc(-c2nc(=N)sn2Cc2ccccc2)cc1 -7.18%, C[N+]1(CC(=O)c2cccs2)CCOCC1 -3.03%, COc1ccccc1OCCNCC(O)COc1cccc2[nH]c3ccccc3c12 (stereo not given) 1.64% [at 57.1 µM], CN(C)c1ccc(/C=c2\[nH]c(=O)/c(=C/c3ccc(N(C)C)cc3)[nH]c2=O)cc1 0.801%, Cc1ccc(-n2nc(C)c(C(=O)O)c2-n2cccc2)cc1 6.47%, OC(CBr)CN1CCCCC1 (stereo not given) 2.77%, O=C(O)/C(=C/c1c(C(=O)O)[nH]c2cc(Cl)cc(Cl)c12)c1ccccc1 4.79% [at 57.1 µM], Cc1ccc(-c2nnc(Nc3ccc(OCC(N)=O)cc3)c3ccccc23)cc1S(=O)(=O)NCC1CCCO1 (stereo not given) 5.43%, CCc1cccc(NC(=O)c2cnc(N3CCOCC3)c3ccccc23)c1 -3.11% [at 57.1 µM], CCC(=O)N1CCc2cc(Br)cc(S(=O)(=O)NCc3ccc(Cl)cc3)c21 -5.84%, Cc1cc2oc(C(=O)N(Cc3ccc(Cl)cc3)Cc3ccco3)c(C)c2cc1Cl -6.31%, O=C(C[n+]1ccncc1)c1ccc2c(c1)CCCC2 -3.94%, CNCCCOc1cc2nc(N3CCCN(C)CC3)nc(NC3CCN(C)CC3)c2cc1OC 72.1%, C=CCNC(=O)c1ccc2nc(-c3ccco3)c(-c3ccco3)nc2c1 5.41%, Clc1cccc[n+]1CCCC[n+]1ccccc1Cl -4.62%, Cc1ccc(NC(=O)c2ccc3[nH]c(C)cc(=O)c3c2)c(C)c1 -6.49%, O=C(COC(=O)c1ccccc1OCCOc1ccccc1)Nc1cccc(Br)c1 4.75%, O=C1CC(c2ccc(F)cc2F)c2cc3c(cc2N1)OCO3 (stereo not given) -6.86%, NS(=O)(=O)c1ccc(NC(=O)CSc2nnc3c(n2)[nH]c2ccccc23)cc1 3.13%, COc1cc2[nH]c(C)c(CCN3CCN(c4ccccc4)CC3)c2cc1OC -6.51%, COc1ccc(CCNC(=O)CCCn2c(=O)c3ccccc3n(Cc3ccc(C)cc3)c2=O)cc1OC 5.29%, Cc1ccc(-c2cc(N)n(Cc3cccc(Cl)c3)n2)cc1 -9.95%, Oc1ccc(Cn2cc[nH]c2=S)cc1 2.64% [at 57.1 µM], OCC(O)C(O)C(O)C(O)C=Nc1ccc(/C=C/c2ccnc3ccccc23)cc1 (stereo not given) 5.9% [at 0.0914 µM], CC(C)CNc1ncnc2c1nnn2C -1.51% [at 57.1 µM], CCN1CCN(c2ccc(/C=C/c3ccnc4ccccc34)cc2)CC1 -2.31%, CCC(C(=O)Nc1cccc(-c2nc3cccnc3s2)c1C)c1ccccc1 (stereo not given) 14%, COC(=O)c1scc(-c2ccccc2)c1S(=O)(=O)Nc1ccccc1 6.31% [at 57.1 µM], C(=Nc1ccc(/C=C/c2ccnc3ccccc23)cc1)Nc1ccc(/C=C/c2ccnc3ccccc23)cc1 -7.45%, COc1cc2nc(N3CCCN(C)CC3)nc(NC3CC3)c2cc1OC 23.4%, Cc1ccc(Cl)cc1NC(=O)NC1COc2ccccc2C1 (stereo not given) -4.68% [at 57.1 µM], O=C(NCc1ccccc1)c1cccc(NC(=O)N2CCSc3ncccc32)c1 14.6%, CC1(C)CC(=O)c2cc(C(=O)NCc3ccccc3)c(=O)[nH]c2C1 -6.92%, CCCCCCCNc1ccc(/C=C/c2ccnc3ccccc23)cc1 -6.31%, O=C(CC1Oc2ccc(Cl)cc2NC1=O)NCc1ccccc1 (stereo not given) 10.4%, CSc1cccc(NC(=O)CN2C(=O)CCc3cc(S(=O)(=O)N4CCCCC4)ccc32)c1 5.52% [at 57.1 µM], Cc1ccc(NC2=C(c3ccc(C(F)(F)F)cc3)C(=O)c3ccccc32)cc1F -10.1%, CNC(=O)c1ccc(-c2nc(CN3CCc4ccccc43)c(C)o2)cc1 5.73% [at 57.1 µM], O=C(c1ccco1)N(Cc1cccs1)c1ccc(O)cc1 -12.1%, S=c1[nH]c(=S)c2n[nH]nc2[nH]1 -1.94% [at 0.0914 µM], CC(C)(C)c1ccc(C(=O)C[N+]2(C)CCCc3ccccc32)cc1 (stereo not given) 0.15%, O=C(O)C1=C/C(=C/C=[N+]2c3cc(O)c(O[C@H]4OC(CO)[C@@H](O)[C@@H](O)[C@@H]4O)cc3C[C@@H]2C(=O)[O-])C[C@H](C(=O)O)N1 (stereo not given in full) -2.67%, CC1CC(C)CN(c2oc(-c3ccc(OCc4ccc(Cl)cc4)cc3)nc2C#N)C1 (stereo not given) 6.36% [at 0.0914 µM], c1ccc(Cn2nnc3c(N4CCCCC4)ncnc32)cc1 -2.36%, CCC(=O)N1CCc2cc(S(=O)(=O)NC(C(=O)NCCc3ccc(C)cc3)C(C)C)ccc21 (stereo not given) 5.25%, OCCNc1ncnc2oc(-c3ccco3)c(-c3ccco3)c12 51.2%, O=[N+]([O-])c1ccc(/C=C/c2ccc3cccnc3c2)cc1 -4.78%, Cc1ccc(-c2nc3ccccn3c2Nc2ccc(F)cc2)o1 207%, O=C(Nc1ccc(O)c(-c2nc3ccccc3o2)c1)c1ccc(-c2cccc(Cl)c2)o1 -3.24%, CCc1cccc(NC(=O)CN(C)S(=O)(=O)c2ccc3[nH]c4c(c3c2)CCCC4)c1 -8.34%, COc1cc2nc(C#Cc3nc4cc(OC)c(OC)cc4[nH]3)[nH]c2cc1OC 896%, NC(=O)Nc1ccc(/C=C/c2ccnc3ccccc23)cc1 8.44%, CCOC(=O)C1CCCN(C(=O)Cn2ncc3c(C)n(Cc4ccc(F)cc4)c(C)c3c2=O)C1 (stereo not given) -4.95%, COc1ccc(/C=C/c2ccnc3ccccc23)cc1OC -3.3%, O=C(Nc1ccc([N+](=O)[O-])cc1)c1cnn2c1NC(=C1CC1)C=C2C(F)F 3.87%, COc1ccc(-c2nc(CN3CCC(C(=O)NCc4ccccc4)CC3)c(C)o2)cc1OC 11%, Cc1c(CCO)sc[n+]1CC(=O)c1ccc2ccccc2c1 83.8%, CN(C)c1cccc2ccccc12 -13.4%, O=C(Nc1ccc(Cl)cc1)c1cnn2c1NC(=C1CC1)C=C2C(F)F 8.83%, O=C(Cn1cc(SCc2ccccc2)c2ccccc21)N1CCCCC1 -7.71%, Cc1ccc(C(=O)Nc2ccc(OCc3cc(=O)n4c5c(sc4n3)CCCC5)cc2)cc1 1.97%, N#Cc1ccc[n+](CC(=O)c2ccc(O)c(O)c2)c1 -13.3%, Cc1ccc(Nc2c(-c3ccc(C)s3)nc3ccccn23)cc1, COc1ccc(S(=O)(=O)Nc2cccc3cccnc23)c(N)c1 -1.46%, Cc1cccc(-c2nnc(SC(C)C(=O)Nc3ccccc3)n2C)c1 (stereo not given) 6.08%, CCn1c(C)c(C)c2cc(C(=O)NCCc3cc(OC)ccc3OC)ccc21 5.36% [at 57.1 µM], Cc1csc[n+]1CCC1CCCCC1 10.5%, CC(C)(C)C1CCC(NC(=O)c2cnn3c2NC(=C2CC2)C=C3C(F)F)CC1 (stereo not given) 3.26%
